Shown are actives, neighbours in structure and some others; about 4% of the full set was active somewhere.
FGF22 binding – FGF22 (human) thermal shift binding. hit rate 1.5% among 340,000. AID 651658. recombinant FGF22 thermal shift, SYPRO orange fluorescence; percent of sucrose octasulfate shift, DMSO zero. activity (Tm shift, normalised), % at 9.99 µM;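 active = mean Tm shift, scaled 0 neutral to 100 positive control, at about 1.3% or above, every replicate too, limit read from the data; inconclusive = no clear call, values can overlap the other calls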
Target sequence (Q9HCT0 whole entry, looked up): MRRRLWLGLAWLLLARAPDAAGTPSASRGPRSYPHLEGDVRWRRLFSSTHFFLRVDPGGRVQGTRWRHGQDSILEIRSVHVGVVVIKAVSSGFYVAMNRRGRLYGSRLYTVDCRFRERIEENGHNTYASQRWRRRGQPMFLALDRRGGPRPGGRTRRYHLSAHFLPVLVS
RAD52 anneal inh – inhibitors of human RAD52 DNA annealing. hit rate 0.46% among 360,000. recombinant RAD52 DNA annealing, FRET fluorescence. AID 651710. inhibition, % at 18.7 µM. P43351;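 active = every replicate showing at least 50% inhibition; inconclusive = mean inhibition at least 50% but not in every replicate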
Target sequence (P43351 whole entry, looked up): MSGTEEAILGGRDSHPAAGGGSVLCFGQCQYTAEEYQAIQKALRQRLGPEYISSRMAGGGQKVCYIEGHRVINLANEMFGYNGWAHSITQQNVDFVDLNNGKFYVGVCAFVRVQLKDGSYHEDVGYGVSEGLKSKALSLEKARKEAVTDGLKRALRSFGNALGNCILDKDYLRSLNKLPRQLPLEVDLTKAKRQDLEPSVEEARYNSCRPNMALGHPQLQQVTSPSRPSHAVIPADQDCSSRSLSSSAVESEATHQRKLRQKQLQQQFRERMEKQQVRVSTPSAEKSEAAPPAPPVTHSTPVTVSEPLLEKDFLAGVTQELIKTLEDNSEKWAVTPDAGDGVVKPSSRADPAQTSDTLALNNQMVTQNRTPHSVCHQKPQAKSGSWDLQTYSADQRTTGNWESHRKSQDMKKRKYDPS
AF4-AF9 inh – MLL-AF4/AF9 protein interaction inhibition; P42568; AlphaScreen, biotin-AF4 peptide binding to FLAG-AF9; inhibition, % at 10 µM; hit rate 0.47% among 350,000;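 active = every replicate reaching a set inhibition limit, whatever the replicate mean, cut at about 25% in these data; inconclusive = mean inhibition reaches that limit but some replicates miss it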;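 also: 0% = plate neutral control median and 100% = total signal loss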
ERAP1 HTS inh – ERAP1 (human) enzyme inhibition; Q9NZ08; recombinant ERAP1, Leu-AMC fluorescence, 60 min; hit rate 0.15% among 340,000; inhibition, % at 10.7 µM;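 active = mean replicate inhibition of at least 30%, or all replicates individually reaching that 30% level; inactive = mean below 30% and not every replicate reaching it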;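 also: 0% = neutral control wells and 100% = L-leucinethiol positive control wells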
DENV2 CPE rescue – inhibitors of DENV2 cytopathic effect; DENV2-infected cells, cytopathic effect rescue, plate reader; CPE inhibition, % at 9.99 µM; hit rate 1.7% among 350,000; AID 651640; in the data active = CPE inhibition above about 20%, passing the limit was not always enough; inconclusive = no clear call, values can overlap the other calls; tested in BHK-21 cells;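 also: 0% = median of neutral control wells and 100% = median of positive control wells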
AlphaScreen intf – AlphaScreen signal interference counter-screen hit | shares compounds with AF4-AF9 inh | signal luminescence | AC50, µM (highest dose often 12 µM), inactives show at the highest dose activity change, negative = inhibition | hit rate 45% among 530; cut-off not given, nearly all actives have AC50 up to about 14 µM
DNA binder FP – DNA binding artifact in RAD52 counter-screen | AC50, µM | AID 652128 | shares compounds with RAD52 anneal inh | hit rate 8% among 1,000 | Salmon sperm DNA/acridine orange FP displacement;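 active = fitted half-maximal concentration for signal loss at or below twice the highest dose tested, in every separate run, actives reach about 64 µM in these data; inconclusive = runs disagree, or flat partial signal loss, or poor fit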
The depositor's hits bear a star; ! = not active in a repeat.

Results for CCC(=O)N1CC2(C1)[C@@H](c1ccc(-c3ccc(C)cc3)cc1)[C@@H](CO)N2S(C)(=O)=O ?
FGF22 binding: -0.2; RAD52 anneal inh: -16.5; AF4-AF9 inh: 0.1; ERAP1 HTS inh: -0.7; DENV2 CPE rescue: -6.7

How did O=S(=O)(c1cccs1)N1CCCCN2[C@@H](CO)[C@@H](c3ccc(Br)cc3)[C@@H]2C1 do in these assays?
FGF22 binding: -0.4; RAD52 anneal inh: 10.9; AF4-AF9 inh: 3.3; ERAP1 HTS inh: -2.2; DENV2 CPE rescue: 0.6

How did NC(=NCCCCCCN=C(N)/N=C(\N)Nc1ccc(Cl)cc1)/N=C(\N)Nc1ccc(Cl)cc1 do in these assays?
FGF22 binding: 0.1; RAD52 anneal inh: 94.7*; AF4-AF9 inh: 53.4*!; ERAP1 HTS inh: -1.8; DENV2 CPE rescue: inconclusive; AlphaScreen intf: -9.2%; DNA binder FP: inactive

Results for Cc1noc(C)c1NC(=O)N(C)C[C@@H]1Oc2cc(C#CCC3CCCC3)ccc2S(=O)(=O)N([C@H](C)CO)C[C@H]1C ?
FGF22 binding: -0.2; RAD52 anneal inh: 19.7; AF4-AF9 inh: inconclusive; ERAP1 HTS inh: 0.2; DENV2 CPE rescue: 0.4

How did C#CCOCCOCCOCCNc1nc(N2CCN(C(=O)[C@H](CCCN=C(N)N)n3cc(C(N)[C@@H](C)CC)nn3)CC2)nc(N2CCN(C(=O)[C@H](CCCCN)n3cc([C@@H](N)[C@H](C)CC)nn3)CC2)n1 (stereo partly drawn) do in these assays?
FGF22 binding: 0.0; RAD52 anneal inh: 62.9*; AF4-AF9 inh: 46.1*; ERAP1 HTS inh: -4.8; DENV2 CPE rescue: -0.8; AlphaScreen intf: -9.7%; DNA binder FP: inactive

What do the screens show for `CCC(=O)NC(c1ccc(N(C)C)cc1)c1c(O)ccc2ccccc12` (stereo not drawn)?
FGF22 binding: -0.2; RAD52 anneal inh: -7.6; AF4-AF9 inh: 24.1; ERAP1 HTS inh: 2.2; DENV2 CPE rescue: -2.5; AlphaScreen intf: -17.2%

What do the screens show for `O=C1c2ccccc2C(Nc2ccccc2F)N1c1cccnc1` (stereo not drawn)?
FGF22 binding: 0.4; RAD52 anneal inh: 0.1; AF4-AF9 inh: -2.1; ERAP1 HTS inh: -2.6; DENV2 CPE rescue: -1.2

How did CSc1ccc(C(=O)c2[nH]c(=O)[nH]c2C)cc1 do in these assays?
FGF22 binding: -0.3; RAD52 anneal inh: -0.5; AF4-AF9 inh: -3.6; ERAP1 HTS inh: -0.1; DENV2 CPE rescue: -9.4

How did CCN1C(=O)/C(=C\C(=O)c2cccs2)c2cc(Br)ccc21 do in these assays?
FGF22 binding: 0.1; RAD52 anneal inh: -1.6; AF4-AF9 inh: 37.4*; ERAP1 HTS inh: -2.9; DENV2 CPE rescue: -9.6; AlphaScreen intf: -0.2%

Results for CN(C)c1ccc(N=C/C=C2/N(C)c3ccccc3C2(C)C)cc1 ?
FGF22 binding: -0.8; RAD52 anneal inh: -114.6; AF4-AF9 inh: 47.5*; ERAP1 HTS inh: -1.2; DENV2 CPE rescue: 0.8; AlphaScreen intf: 11µM*

What do the screens show for `C#CCOCCOCCOCCNc1nc(N2CCN(C(=O)[C@H](CC(N)=O)n3cc([C@@H](N)CC(N)=O)nn3)CC2)nc(N2CCN(C(=O)[C@H](CC(N)=O)n3cc([C@@H](N)CC(N)=O)nn3)CC2)n1`?
FGF22 binding: 0.1; RAD52 anneal inh: -6.1; ERAP1 HTS inh: -8.4; DENV2 CPE rescue: -9.8

Results for C[C@@H]1CCCCO[C@@H](CN(C)C(=O)Nc2ccc3c(c2)OCO3)[C@H](C)CN([C@H](C)CO)C(=O)c2cc(NC(=O)CCC(F)(F)F)ccc2O1 ?
FGF22 binding: -0.3; RAD52 anneal inh: -0.5; AF4-AF9 inh: 4.0; ERAP1 HTS inh: 2.6; DENV2 CPE rescue: 9.3

What do the screens show for `O=C(C[C@H]1CC[C@@H]2[C@H](COC[C@H](O)CN2S(=O)(=O)c2ccccc2)O1)NCc1ccc2c(c1)OCO2`?
FGF22 binding: -0.1; RAD52 anneal inh: 5.9; AF4-AF9 inh: 4.7; ERAP1 HTS inh: 0.5; DENV2 CPE rescue: 7.9

Results for CN(C)c1ccc(NC(=S)c2ccccn2)cc1 ?
FGF22 binding: 0.0; RAD52 anneal inh: -12.1; AF4-AF9 inh: 48.7*; ERAP1 HTS inh: 1.7; DENV2 CPE rescue: -0.4; AlphaScreen intf: -24.8%

How did O=C(CCS(=O)(=O)c1ccccc1)Nc1cccc(-c2nc3ccccc3s2)c1 do in these assays?
FGF22 binding: 1.1; RAD52 anneal inh: -30.2; AF4-AF9 inh: -0.3; ERAP1 HTS inh: -0.1; DENV2 CPE rescue: -2.8

What do the screens show for `CN(C)CCNc1ncnc2c1sc1nc(-c3ccccc3)c3c(c12)CCCC3`?
FGF22 binding: 0.0; RAD52 anneal inh: 69.6*; AF4-AF9 inh: inconclusive; ERAP1 HTS inh: -9.3; DENV2 CPE rescue: -5.9; AlphaScreen intf: -13.9%; DNA binder FP: inactive

What do the screens show for `C[C@@H]1CN([C@H](C)CO)C(=O)c2cc(NS(=O)(=O)c3ccc(Cl)cc3)ccc2O[C@@H](C)CCCCO[C@H]1CN(C)Cc1ccc(Cl)c(Cl)c1`?
FGF22 binding: -0.7; RAD52 anneal inh: -18.4; AF4-AF9 inh: 2.9; ERAP1 HTS inh: -3.5; DENV2 CPE rescue: -9.0

How did COc1ccc(C(=O)Nc2ccc3c(c2)OC[C@H](C)NC[C@H](C)[C@H](OC)CN(C)C3=O)cc1 do in these assays?
FGF22 binding: -0.3; RAD52 anneal inh: -11.0; AF4-AF9 inh: -2.1; ERAP1 HTS inh: -2.5; DENV2 CPE rescue: -1.7

What do the screens show for `C[n+]1c(-c2ccc(C=NNC(=O)c3ccc(C(=O)NN=Cc4ccc(-c5cn6ccccc6[n+]5C)cc4)cc3)cc2)cn2ccccc21`?
FGF22 binding: 0.2; RAD52 anneal inh: 94.1*; AF4-AF9 inh: 77.9*; ERAP1 HTS inh: -2.2; DENV2 CPE rescue: inconclusive; AlphaScreen intf: -18.1%; DNA binder FP: 26µM*

What do the screens show for `CC(C)Nc1ccc(Nc2ccnc3cc4ccccc4cc23)cc1`?
FGF22 binding: -1.0; RAD52 anneal inh: 99.0*; AF4-AF9 inh: 83.5*; ERAP1 HTS inh: -3.5; DENV2 CPE rescue: -1.7; AlphaScreen intf: 2.98µM*; DNA binder FP: 22.4µM*

Results for C[C@@H]1CN([C@H](C)CO)C(=O)c2cc(/C=C/c3ccccc3)cnc2O[C@@H]1CN(C)Cc1cncnc1 ?
FGF22 binding: -0.2; RAD52 anneal inh: -2.1; AF4-AF9 inh: 1.7; ERAP1 HTS inh: -0.2; DENV2 CPE rescue: 5.3

How did CCC1CCCCN1C(=S)NN=C(C)c1ccccn1 (stereo not drawn) do in these assays?
FGF22 binding: -0.6; RAD52 anneal inh: -86.1; AF4-AF9 inh: 37.4*; ERAP1 HTS inh: -2.2; DENV2 CPE rescue: -6.4; AlphaScreen intf: 7.38µM*

Results for C[C@@H]1CN([C@@H](C)CO)C(=O)c2cc(NS(=O)(=O)c3cccs3)ccc2O[C@@H](C)CCCCO[C@@H]1CN(C)Cc1ccc(C(F)(F)F)cc1 ?
FGF22 binding: 0.3; RAD52 anneal inh: -21.5; AF4-AF9 inh: -0.2; ERAP1 HTS inh: 1.0; DENV2 CPE rescue: -1.4

What do the screens show for `CN(C)c1ccc(Nc2nc(N)c3ccccc3n2)cc1`?
FGF22 binding: 0.2; RAD52 anneal inh: 45.5; AF4-AF9 inh: 60.4*; ERAP1 HTS inh: -23.0; DENV2 CPE rescue: 2.7; AlphaScreen intf: 11.9µM*; DNA binder FP: inactive
